A number with no mark means an inactive call. Records with an inconclusive call do not appear. Entries that show only a call come without a potency. Calls of active or inactive are those of the source. Unless noted, calls follow the shape of the dose curve; as a rule, active = well fitted curve in the direction sought with a large enough effect in the repeat runs; inconclusive = weak or mixed curves; inactive = no such curve, though single readings can be large; an effect the other way counts as inactive or inconclusive.
Assays:
[1] = qHTS assay to identify small molecule agonists of the estrogen receptor alpha (ER-alpha) signaling pathway in the presence of an antagonist - cell viability counter screen (AID 1259386); also: nearly all actives have a fitted effect of over 30% in size; also: potency is read from the fitted curve at half-maximal effect; as to activity change, negative = cytotoxicity: series mostly up to about 92 µM
Method in brief: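 Compounds tested at 15 concentrations for 22 h at 37C alongside 10.0nM (final) ICI-182,780 antagonist, in VM7Luc4E2 cells grown in phenol red-free, charcoal-stripped medium. Viability read by CellTiter-Fluor fluorescence after 1 h reagent incubation.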

[2] = target: Progesterone receptor (Homo sapiens) (UniProt P06401); experiment: qHTS assay to identify small molecule agonists of the progesterone receptor (PR) signaling pathway (AID 1346784; calls by dose curve; also: nearly all actives have a fitted effect of over 30% in size)
Progesterone receptor (Homo sapiens), sequence (P06401 whole entry, looked up): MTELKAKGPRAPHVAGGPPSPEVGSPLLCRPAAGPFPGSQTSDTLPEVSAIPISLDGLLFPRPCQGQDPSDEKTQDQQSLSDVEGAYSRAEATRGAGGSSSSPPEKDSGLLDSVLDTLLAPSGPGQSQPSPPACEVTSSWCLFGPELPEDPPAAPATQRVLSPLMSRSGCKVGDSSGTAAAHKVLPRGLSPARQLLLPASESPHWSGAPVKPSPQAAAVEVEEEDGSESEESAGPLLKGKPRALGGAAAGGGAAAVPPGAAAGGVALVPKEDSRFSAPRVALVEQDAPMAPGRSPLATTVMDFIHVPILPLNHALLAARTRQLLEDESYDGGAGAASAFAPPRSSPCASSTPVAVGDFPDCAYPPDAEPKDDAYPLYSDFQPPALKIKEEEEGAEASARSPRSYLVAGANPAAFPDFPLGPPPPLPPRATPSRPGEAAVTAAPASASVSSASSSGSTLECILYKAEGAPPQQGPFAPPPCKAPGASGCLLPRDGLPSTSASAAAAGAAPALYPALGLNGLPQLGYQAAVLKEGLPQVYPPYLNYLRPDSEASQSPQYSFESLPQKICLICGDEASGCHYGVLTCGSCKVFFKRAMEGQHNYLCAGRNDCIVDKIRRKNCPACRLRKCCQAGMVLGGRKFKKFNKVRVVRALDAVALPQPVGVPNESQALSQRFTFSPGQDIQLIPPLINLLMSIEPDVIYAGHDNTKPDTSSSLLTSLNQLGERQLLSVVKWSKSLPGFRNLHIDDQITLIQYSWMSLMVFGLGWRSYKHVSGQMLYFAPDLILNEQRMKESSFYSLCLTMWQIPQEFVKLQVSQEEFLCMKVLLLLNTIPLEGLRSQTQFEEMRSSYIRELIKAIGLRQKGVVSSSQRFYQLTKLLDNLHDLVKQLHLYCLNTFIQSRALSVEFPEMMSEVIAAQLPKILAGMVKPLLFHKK
Method in brief: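 PR-UAS-bla HEK 293T cells carrying a UAS-driven beta-lactamase reporter were seeded in medium with 2% charcoal-stripped FBS, preincubated 6 hr at 37C, then exposed to compounds in DMSO for 16 hr; agonism was read by LiveBLAzer B/G FRET fluorescence.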

[3] = qHTS assay to identify small molecule antagonists of the progesterone receptor (PR) signaling pathway - cell viability counter screen (AID 1346798); also: nearly all actives have a fitted effect of over 50% in size; also: potency is read from the fitted curve at half-maximal effect; as to activity change, negative = cytotoxicity: series mostly up to about 92 µM
Method in brief: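 PR-UAS-bla HEK293T cells in medium with 2% charcoal-stripped FBS were treated with compounds plus R5020 for 16 hr at 37C. Cell viability was then read by CellTiter-Glo luminescence after 30 min at room temperature in the same wells.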

[4] = qHTS assay to identify small molecule agonists of the TGF-beta/Smad signaling pathway (AID 1346859; active = well fitted activation curve with a large enough effect in the signal ratio in the repeat runs, not every such curve was filed as active; the % refers to the signal ratio; also: series mostly up to about 77 µM)
Method in brief: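 HEK 293T cells stably carrying a beta-lactamase reporter driven by the Smad binding element were seeded overnight, exposed to DMSO-dissolved compounds for 5 hr at 37 C, 5% CO2, then loaded with FRET substrate for 2 hr at room temperature.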

[5] = target: Thyrotropin-releasing hormone receptor (Homo sapiens) (UniProt P34981); experiment: qHTS assay to identify small molecule antagonists of the thyrotropin-releasing hormone receptor (TRHR) signaling pathway (AID 1346877; active = well fitted inhibition curve with a large enough effect in the repeat runs, not every such curve was filed as active; also: series mostly up to about 51 µM)
Thyrotropin-releasing hormone receptor (Homo sapiens), sequence (P34981 whole entry, looked up): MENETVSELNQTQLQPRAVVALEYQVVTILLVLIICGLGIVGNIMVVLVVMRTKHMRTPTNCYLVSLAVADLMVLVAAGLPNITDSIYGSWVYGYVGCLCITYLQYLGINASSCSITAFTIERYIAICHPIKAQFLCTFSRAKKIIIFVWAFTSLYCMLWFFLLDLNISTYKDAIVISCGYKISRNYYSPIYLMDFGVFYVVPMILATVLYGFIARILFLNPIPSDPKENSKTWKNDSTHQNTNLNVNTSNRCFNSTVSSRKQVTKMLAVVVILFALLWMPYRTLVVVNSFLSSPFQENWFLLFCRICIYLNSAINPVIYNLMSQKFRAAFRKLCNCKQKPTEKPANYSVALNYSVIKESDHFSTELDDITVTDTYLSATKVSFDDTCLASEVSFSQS
Method in brief: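 Antagonist mode: after a 5 min room-temperature compound exposure, cells were stimulated with 1 nM (final) TRH. Dye-loaded TRHR-HEK293 cells were used, and calcium-dependent fluorescence was followed for 3 min, with 15-point titrations run in triplicate.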

[6] = target: Thyrotropin-releasing hormone receptor (Homo sapiens) (UniProt P34981); experiment: qHTS assay to identify small molecule agonists of the thyrotropin-releasing hormone receptor (TRHR) signaling pathway (AID 1346891; calls by dose curve; also: series mostly up to about 58 µM)
Method in brief: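 TRHR-expressing HEK293 cells were plated 18 h at 37 °C/5% CO2, loaded with calcium dye 2 h at 37 °C, then given compound in DMSO; fluorescence was read kinetically for 3 min at 1 s intervals.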

[7] = Human pregnane X receptor (PXR) small molecule agonists, qHTS cell viability counter screen (AID 1346977); also: nearly all actives have a fitted effect of over 50% in size; also: potency is read from the fitted curve at half-maximal effect
Method in brief: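 PXR-Luc HepG2 cells in medium with 5% charcoal-stripped FBS were pre-incubated 5hr, then exposed to compounds for 24hr at 37C. Viability was read in the same wells by CellTiter-Fluor fluorescence, reagent added after 23hr with a 1hr incubation.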

[8] = Caspase-3/7 induction in CHO-K1 cells by small molecules, qHTS assay (AID 1346980); also: nearly all actives have a fitted effect of over 15% in size
Method in brief: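 Wild-type cells were seeded at 1,500 per well and settled 5 hr at 37 C, 5% CO2, then exposed to DMSO-dissolved compounds for 17 hr. Caspase-Glo 3/7 reagent was added, and luminescence was read after 30min at room temperature.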

[9] = Caspase-3/7 induction in HepG2 cells by small molecules, qHTS cell viability counter screen (AID 1346981); also: nearly all actives have a fitted effect of over 30% in size; also: potency is read from the fitted curve at half-maximal effect; as to activity change, negative = cytotoxicity: series mostly up to about 92 µM
Method in brief: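 CellTiter-Fluor fluorescence measured viability in the same wells used for Caspase-Glo 3/7. HepG2 (wild type) at 2,000 cells/well were pre-incubated 5 hr, dosed, and given reagent at 16 hr, with 1 hr further at 37C.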

[10] = target: Nuclear receptor subfamily 1 group I member 2 (Homo sapiens) (UniProt O75469); experiment: Human pregnane X receptor (PXR) small molecule agonists, qHTS assay (AID 1346982); also: nearly all actives have a fitted effect of over 35% in size; also: potency is read from the fitted curve at half-maximal effect
Nuclear receptor subfamily 1 group I member 2 (Homo sapiens), sequence (O75469 whole entry, looked up): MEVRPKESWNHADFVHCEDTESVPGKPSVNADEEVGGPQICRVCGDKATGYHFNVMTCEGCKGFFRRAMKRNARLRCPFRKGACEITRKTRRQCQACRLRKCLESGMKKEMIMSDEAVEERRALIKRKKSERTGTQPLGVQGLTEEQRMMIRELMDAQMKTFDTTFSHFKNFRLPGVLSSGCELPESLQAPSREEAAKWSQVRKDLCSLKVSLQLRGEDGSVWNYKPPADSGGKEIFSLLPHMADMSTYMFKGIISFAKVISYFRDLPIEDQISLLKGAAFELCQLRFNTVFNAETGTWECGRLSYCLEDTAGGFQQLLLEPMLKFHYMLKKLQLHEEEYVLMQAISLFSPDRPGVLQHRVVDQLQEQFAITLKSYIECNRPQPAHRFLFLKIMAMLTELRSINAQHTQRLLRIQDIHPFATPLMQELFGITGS
Method in brief: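 Agonist mode: luminescence from ONE-Glo after 24 h compound exposure at 37C in HepG2 cells carrying hPXR-responsive CYP3A4 luciferase, plated in charcoal-stripped serum medium 5 h beforehand.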

[11] = target: Nuclear receptor subfamily 1 group I member 2 (Rattus norvegicus) (UniProt Q9R1A7); experiment: Rat pregnane X receptor (rPXR) activation by small molecules, qHTS assay (AID 1346983); settings: rPXR luciferase reporter cells, One-Glo luminescence, 24 h; max activation: hits give high values; also: nearly all actives have a fitted effect of over 20% in size
Nuclear receptor subfamily 1 group I member 2 (Rattus norvegicus), sequence (Q9R1A7 whole entry, looked up): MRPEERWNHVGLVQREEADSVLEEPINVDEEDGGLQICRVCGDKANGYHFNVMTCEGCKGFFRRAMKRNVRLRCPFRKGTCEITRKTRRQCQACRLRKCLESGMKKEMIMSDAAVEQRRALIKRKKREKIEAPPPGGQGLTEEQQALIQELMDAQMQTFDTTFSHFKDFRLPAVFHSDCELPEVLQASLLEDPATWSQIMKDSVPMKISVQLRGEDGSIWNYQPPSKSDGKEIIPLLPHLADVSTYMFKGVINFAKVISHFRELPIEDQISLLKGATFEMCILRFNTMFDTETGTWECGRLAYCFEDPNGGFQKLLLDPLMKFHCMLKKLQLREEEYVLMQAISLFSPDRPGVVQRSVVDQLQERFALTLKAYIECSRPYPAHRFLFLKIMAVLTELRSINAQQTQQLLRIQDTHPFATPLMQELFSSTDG
Method in brief: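 Cell-based rPXR luciferase reporter assay, 2,000 cells per well, rested 5hr at 37 C before compound addition in DMSO, then 24 hr at 37 C. One-Glo reagent was added and luminescence read after 30 min at room temperature.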

[12] = target: Nuclear receptor subfamily 1 group I member 2 (Homo sapiens) (UniProt O75469); experiment: CYP3A4 induction through human pregnane X receptor (PXR) by small molecules, qHTS assay (AID 1346984); also: nearly all actives have a fitted effect of over 40% in size
Method in brief: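 Read-out is luminescence after One-Glo addition, following a 3 hr, 37C incubation with Luciferin-IPA CYP3A4 substrate (3uM final). Before that, compounds were on DPX-2 cells (HepG2 co-transfected with PXR element plus CYP3A4-promoter luciferase) for 24 hr at 37C.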

[13] = target: Nuclear receptor subfamily 1 group I member 2 (Homo sapiens) (UniProt O75469); experiment: Human pregnane X receptor (PXR) activation by small molecules, qHTS assay (AID 1346985); also: nearly all actives have a fitted effect of over 40% in size; also: potency is read from the fitted curve at half-maximal effect
Method in brief: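 DPX-2 cells (HepG2 co-transfected with a PXR response element and a CYP3A4-promoter luciferase construct) were seeded at 2,000 per well, rested 5 hr at 37C, then exposed to DMSO-dissolved compounds for 24 hr. Activation was read as luciferase luminescence.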

[14] = qHTS assay to identify small molecule agonists of the TGF-beta/Smad signaling pathway - cell viability counter screen (AID 1346829); also: nearly all actives have a fitted effect of over 45% in size; also: potency is read from the fitted curve at half-maximal effect; as to activity change, negative = cytotoxicity: top concentration of the series differs between compounds
Method in brief: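 Compound-treated SBE-bla HEK 293T cells (5 hr, 37 C) were assessed for viability with CellTiter-Glo in parallel with the reporter read.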

[15] = Caspase-3/7 induction in CHO-K1 cells by small molecules, qHTS cell viability counter screen (AID 1346979); also: potency is read from the fitted curve at half-maximal effect; nearly all actives have a fitted effect of over 35% in size
Method in brief: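 Wild-type CHO-K1 cells were seeded at 1,500 per well, rested 5hr at 37 C, then exposed to compounds in DMSO. After 16hr, CellTiter-Fluor reagent was added and fluorescence read 1hr later as the viability measure.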

[16] = qHTS assay to identify small molecule agonists of the progesterone receptor (PR) signaling pathway - cell viability counter screen (AID 1346799; calls by dose curve; also: nearly all actives have a fitted effect of over 45% in size; also: potency is read from the fitted curve at half-maximal effect)
Method in brief: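 PR-UAS-bla HEK293T cells, 3,000 per well in medium with 2% charcoal-stripped FBS, were preincubated 6 hr at 37C, then exposed to compounds for 16 hr; viability was read as CellTiter-Glo luminescence after 30 min at room temperature.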

[17] = Caspase-3/7 induction in HepG2 cells by small molecules, qHTS assay (AID 1346978); also: nearly all actives have a fitted effect of over 15% in size; also: potency is read from the fitted curve at half-maximal effect
Method in brief: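 Wild-type HepG2 cells (2,000/well) were settled 5 h at 37 C, 5% CO2, then exposed to compounds in DMSO for 17 h. Caspase-3/7 activity was read by luminescence 30 min after adding Caspase-Glo 3/7 reagent at room temperature.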

[18] = target: Cytochrome P450 2D6 (Homo sapiens) (UniProt P10635); experiment: Cytochrome P450 Family 2 Subfamily D Member 6 (CYP2D6) small molecule antagonists: luciferase reporter qHTS assay (AID 1671196); also: nearly all actives have a fitted effect of over 50% in size; also: potency is read from the fitted curve at half-maximal effect; as to activity change, negative = inhibition: series mostly up to about 120 µM
Cytochrome P450 2D6 (Homo sapiens), sequence (P10635 whole entry, looked up): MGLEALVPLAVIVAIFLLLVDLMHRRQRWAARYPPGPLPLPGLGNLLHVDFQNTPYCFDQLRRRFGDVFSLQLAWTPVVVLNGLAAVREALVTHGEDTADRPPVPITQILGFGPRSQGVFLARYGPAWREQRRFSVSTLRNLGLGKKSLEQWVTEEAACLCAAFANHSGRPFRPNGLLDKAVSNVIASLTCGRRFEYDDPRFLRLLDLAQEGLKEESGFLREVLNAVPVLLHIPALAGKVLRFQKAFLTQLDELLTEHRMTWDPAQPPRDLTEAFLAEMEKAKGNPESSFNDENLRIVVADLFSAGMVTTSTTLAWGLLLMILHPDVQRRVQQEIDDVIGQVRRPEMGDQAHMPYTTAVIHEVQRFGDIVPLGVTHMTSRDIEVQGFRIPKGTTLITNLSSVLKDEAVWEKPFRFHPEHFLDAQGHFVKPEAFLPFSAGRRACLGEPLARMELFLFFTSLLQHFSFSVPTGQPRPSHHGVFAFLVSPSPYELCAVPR
Method in brief: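 CYP2D6 activity was followed as luminescence from its luciferin product after a 1 h NADPH-driven reaction at room temperature. Enzyme-substrate mix and compound were pre-incubated for 10 min, and the signal was read 20 min after adding detection reagent.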

[19] = qHTS assay to identify small molecule antagonists of the TGF-beta/Smad signaling pathway - cell viability counter screen (AID 1346824); also: nearly all actives have a fitted effect of over 50% in size; also: potency is read from the fitted curve at half-maximal effect
Method in brief: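 SBE-bla HEK 293T cells were plated overnight at 37 C, then given compounds in DMSO plus TGF-beta1 (added as 0.25 ng/mL solution) for 5 hr. After the bla read, CellTiter-Glo was added to the same wells and luminescence read after 30 min at room temperature.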

[20] = target: Progesterone receptor (Homo sapiens) (UniProt P06401); experiment: qHTS assay to identify small molecule antagonists of the progesterone receptor (PR) signaling pathway (AID 1346795; active = well fitted inhibition curve with a large enough effect in the signal ratio in the repeat runs, not every such curve was filed as active; the % refers to the signal ratio; also: potency is read from the fitted curve at half-maximal effect)
Method in brief: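 PR-UAS-bla HEK293T cells carrying a UAS-driven beta-lactamase reporter were plated in medium with 2% charcoal-stripped FBS and rested 6 hr at 37C. Compounds were added with 1 nM R5020 (final) for 16 hr, then FRET substrate loaded 2 hr at room temperature.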

In the case of Cc1cccc(CN2CCN(C(c3ccccc3)c3ccc(Cl)cc3)CC2)c1 (stereo not drawn), the Potency [1] is reported as “inactive”, the Potency [2] is reported as “inactive” and the Potency [3] is reported as “inactive”. The Potency [4] was “inactive”, the Potency [5] was “inactive” and the Potency [6] was “inactive”. The Potency [7] was “inactive”, the Potency [8] was “inactive” and the Potency [9] was “inactive”. For the same compound, the Potency [10] was “inactive”, the max activation [11] was -4.36% and the Potency [12] was “inactive”. For the same compound, the Potency [13] was “inactive”.

For CCCCN1C(=O)[C@@H]([C@H](O)C2CCCCC2)NC(=O)C12CCN(Cc1ccc(Oc3ccc(C(=O)O)cc3)cc1)CC2, the Potency [1] was “inactive”, the Potency [2] was “inactive” and the Potency [3] was “inactive”. The Potency [14] was “inactive”, the Potency [5] was “inactive” and the Potency [6] was “inactive”. For the same compound, the Potency [15] was 61.1 µM (active), the Potency [8] was “inactive” and the Potency [9] was 30.6 µM (active). The Potency [10] was “inactive”.

In the case of O=C(OC[C@H]1O[C@@H](OC(=O)c2cc(O)c(O)c(OC(=O)c3cc(O)c(O)c(O)c3)c2)[C@H](OC(=O)c2cc(O)c(O)c(OC(=O)c3cc(O)c(O)c(O)c3)c2)[C@@H](OC(=O)c2cc(O)c(O)c(OC(=O)c3cc(O)c(O)c(O)c3)c2)[C@@H]1OC(=O)c1cc(O)c(O)c(OC(=O)c2cc(O)c(O)c(O)c2)c1)c1cc(O)c(O)c(OC(=O)c2cc(O)c(O)c(O)c2)c1, the Potency [1] is reported as 18.5 µM (active), the activation [2] is reported as 2.55% [at 19 µM] and the activity change, negative = cytotoxicity [3] is reported as -7.91% [at 18.9 µM]. It also gave an activity change, negative = cytotoxicity [16] of 9.14% [at 19 µM], an activity change, negative = cytotoxicity [14] of 7.05% [at 15.8 µM] and an activation [4] of -3.84% [at 15.8 µM]. It also gave an activity, negative = inhibition [5] of 4.26% [at 10.5 µM], an activation [6] of 0.113% [at 11.8 µM] and a caspase activation [17] of -2.85% [at 19 µM]. For the same compound, the Potency [15] was 16.5 µM (active), the caspase-3/7 activation [8] was 0.641% [at 19 µM] and the Potency [9] was 18.5 µM (active). The activation [10] was -5.98% [at 19 µM], the max activation [11] was -10.1% and the Potency [13] was 10 µM (active). For the same compound, the activity change, negative = inhibition [18] was -17.1% [at 23.6 µM].

In the case of O=c1c(-c2ccccc2)c1-c1ccccc1, the Potency [1] is reported as “inactive”, the Potency [2] is reported as “inactive” and the Potency [16] is reported as “inactive”. For the same compound, the Potency [19] was “inactive”, the Potency [14] was “inactive” and the Potency [4] was “inactive”. For the same compound, the Potency [5] was “inactive”, the Potency [6] was “inactive” and the Potency [7] was 26.6 µM (active). For the same compound, the Potency [15] was 16.8 µM (active), the Potency [10] was 11.9 µM (active) and the max activation [11] was -15.6%. The Potency [12] was “inactive” and the Potency [13] was “inactive”.

For NNc1nc(-c2ccccc2)cs1, the Potency [1] was 56 µM (active), the Potency [2] was “inactive” and the Potency [20] was 19.9 µM (active). The Potency [19] was “inactive”, the Potency [14] was “inactive” and the Potency [5] was “inactive”. For the same compound, the Potency [6] was “inactive”, the Potency [7] was “inactive” and the Potency [17] was “inactive”. The Potency [15] was 62.9 µM (active), the Potency [8] was “inactive” and the Potency [10] was 31.5 µM (active).

In the case of CCCCCCCCCCn1cc[n+](CCCCCCCCCC)c1C, the Potency [1] is reported as 30.7 µM (active), the Potency [2] is reported as “inactive” and the Potency [3] is reported as 21.7 µM (active). The Potency [16] was 30.7 µM (active), the Potency [19] was 24.6 µM (active) and the Potency [14] was 21.9 µM (active). For the same compound, the Potency [4] was “inactive”, the Potency [5] was “inactive” and the Potency [6] was “inactive”. The Potency [7] was 19.4 µM (active), the Potency [17] was 48.6 µM (active) and the Potency [15] was 6.87 µM (active). For the same compound, the Potency [9] was 68.7 µM (active), the Potency [10] was 7.7 µM (active) and the Potency [18] was 1.26 µM (active).

For O=C(OCC1CO1)C1CCCCC1C(=O)OCC1CO1 (stereo not drawn), the Potency [1] was “inactive”, the Potency [2] was “inactive” and the Potency [3] was “inactive”. For the same compound, the Potency [19] was “inactive”, the Potency [17] was “inactive” and the Potency [15] was 68.7 µM (active). For the same compound, the Potency [8] was “inactive” and the Potency [18] was “inactive”.

From PubChem BioAssay (Tox21)
